Laboratory results as given in PubChem BioAssay (Tox21).
Results filed as inconclusive are left out. The source made the active and inactive calls. Unless noted, calls follow the shape of the dose curve; as a rule, active = well fitted curve in the direction sought with a large enough effect in the repeat runs; inconclusive = weak or mixed curves; inactive = no such curve, though single readings can be large; an effect the other way counts as inactive or inconclusive.

Experiments:
[1] = qHTS assay to identify small molecule agonists of the peroxisome proliferator-activated receptor delta (PPARd) signaling pathway - cell viability counter screen (AID 743211); also: nearly all actives have a fitted effect of over 55% in size
In short: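 Following 5 h plating at 37 C and 5% CO2, PPARd UAS-bla HEK293H cells took up test compounds for 17 h. Viability was quantified by luminescence 30 min after CellTiter-Glo addition at room temperature.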

[2] = qHTS assay to identify small molecule antagonists of the peroxisome proliferator-activated receptor delta (PPARd) signaling pathway - cell viability counter screen (AID 743213); also: nearly all actives have a fitted effect of over 50% in size
In short: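 Viability counter-screen, qHTS format: PPARd-bla HEK293H, L165041 300 nM final, 17 h compound exposure at 37 C, CellTiter-Glo luminescence after 30 min RT.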

[3] = biological target: Bile acid receptor (Homo sapiens) (UniProt Q96RI1); assay: qHTS assay to identify small molecule antagonists of the farnesoid-X-receptor (FXR) signaling pathway (AID 743217; active = well fitted inhibition curve with a large enough effect in the signal ratio in the repeat runs, not every such curve was filed as active; the % refers to the signal ratio)
Bile acid receptor (Homo sapiens), sequence (Q96RI1 whole entry, looked up): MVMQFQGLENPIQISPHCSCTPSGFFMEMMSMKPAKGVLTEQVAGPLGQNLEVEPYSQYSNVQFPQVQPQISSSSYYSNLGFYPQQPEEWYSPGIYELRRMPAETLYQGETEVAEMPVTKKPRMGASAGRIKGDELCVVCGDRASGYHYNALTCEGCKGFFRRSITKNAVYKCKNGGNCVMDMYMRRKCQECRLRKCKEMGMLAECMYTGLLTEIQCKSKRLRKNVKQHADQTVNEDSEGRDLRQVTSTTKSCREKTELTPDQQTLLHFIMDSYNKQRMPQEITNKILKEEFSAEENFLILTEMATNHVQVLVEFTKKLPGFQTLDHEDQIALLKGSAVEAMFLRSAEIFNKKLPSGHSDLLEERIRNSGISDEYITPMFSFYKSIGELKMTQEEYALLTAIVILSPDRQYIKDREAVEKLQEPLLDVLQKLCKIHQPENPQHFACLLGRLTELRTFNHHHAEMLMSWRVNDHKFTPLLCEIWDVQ
In short: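 Read-out: beta-lactamase FRET fluorescence (LiveBLAzer B/G substrate, 2 h, room temperature) in GeneBLAzer FXR-UAS-bla HEK 293T cells. Compounds were co-dosed with 50 uM chenodeoxycholic acid (final) and incubated 16 h at 37 °C.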

[4] = biological target: Bile acid receptor (Homo sapiens) (UniProt Q96RI1); assay: qHTS assay to identify small molecule agonists of the farnesoid-X-receptor (FXR) signaling pathway (AID 743220; active = well fitted activation curve with a large enough effect in the signal ratio in the repeat runs, not every such curve was filed as active; the % refers to the signal ratio)
In short: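 FXR-UAS-bla HEK 293T cells carrying a UAS-driven beta-lactamase reporter were plated for 5 h at 37C/5% CO2, then exposed to DMSO-dissolved Tox21 10K compounds for 16 h at 37C. A LiveBLAzer B/G FRET substrate was loaded for 2 h at room temperature before fluorescence reading.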

[5] = qHTS assay to identify small molecule antagonists of the farnesoid-X-receptor (FXR) signaling pathway - cell viability counter screen (AID 743221; active = well fitted cell-killing curve with a large enough effect in the repeat runs, not every such curve was filed as active; also: nearly all actives have a fitted effect of over 50% in size)
In short: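 Compound effects on cell number were measured as CellTiter-Glo luminescence in HEK 293T cells expressing FXR-UAS-bla, after 16 h at 37 C with 50 uM CDCA (final).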

[6] = biological target: Vitamin D3 receptor (Homo sapiens) (UniProt P11473); assay: qHTS assay to identify small molecule agonists of the vitamin D receptor (VDR) signaling pathway (AID 743222; calls by dose curve)
Vitamin D3 receptor (Homo sapiens), sequence (P11473 whole entry, looked up): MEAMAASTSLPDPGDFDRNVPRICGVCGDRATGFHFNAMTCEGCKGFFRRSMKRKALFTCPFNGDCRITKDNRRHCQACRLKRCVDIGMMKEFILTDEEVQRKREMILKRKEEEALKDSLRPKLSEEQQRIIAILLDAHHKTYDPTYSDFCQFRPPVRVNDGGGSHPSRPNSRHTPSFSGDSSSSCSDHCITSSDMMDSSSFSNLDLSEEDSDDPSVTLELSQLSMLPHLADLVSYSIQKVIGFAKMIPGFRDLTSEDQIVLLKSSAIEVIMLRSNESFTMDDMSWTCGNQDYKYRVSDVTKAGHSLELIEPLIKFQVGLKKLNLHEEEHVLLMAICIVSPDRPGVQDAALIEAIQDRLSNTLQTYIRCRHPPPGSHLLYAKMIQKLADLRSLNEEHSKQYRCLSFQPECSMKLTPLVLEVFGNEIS
In short: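 Beta-lactamase reporter readout (LiveBLAzer B/G FRET, 2 h RT) in VDR-bla cells after 16 h compound treatment at 37C, 5% CO2; cells pre-incubated 4 h before pin transfer of DMSO solutions.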

[7] = biological target: Vitamin D3 receptor (Homo sapiens) (UniProt P11473); assay: qHTS assay to identify small molecule antagonists of the vitamin D receptor (VDR) signaling pathway (AID 743223; active = well fitted inhibition curve with a large enough effect in the signal ratio in the repeat runs, not every such curve was filed as active; the % refers to the signal ratio)
In short: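 Beta-lactamase activity in VDR-bla cells is measured by FRET substrate fluorescence (2 h, room temperature) after cells spend 16 h at 37C with test compound and 3 nM final 1alpha,25-dihydroxyvitamin D3.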

[8] = qHTS assay to identify small molecule agonists of the vitamin D receptor (VDR) signaling pathway - cell viability counter screen (AID 743224); also: nearly all actives have a fitted effect of over 50% in size; also: potency is read from the fitted curve at half-maximal effect
In short: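 Cytotoxicity counter screen: VDR-bla cells, 16 h compound exposure at 37C, 5% CO2; CellTiter-Glo luminescence, 30 min RT, same wells as bla read.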

[9] = qHTS assay to identify small molecule antagonists of the vitamin D receptor (VDR) signaling pathway - cell viability counter screen (AID 743225); also: nearly all actives have a fitted effect of over 50% in size
In short: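 In this counter screen, VDR-bla HEK 293T cells receive test compound plus 3 nM final calcitriol for 16 h at 37C. Room-temperature steps of 2 h with the beta-lactamase substrate, then 30 min with CellTiter-Glo, precede the luminescence read.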

[10] = qHTS assay to identify small molecule agonists of the NFkB signaling pathway (AID 1159509; active = well fitted curve in the direction sought with a large enough effect in the signal ratio in the repeat runs, not every such curve was filed as active; the % refers to the signal ratio; also: series mostly up to about 61 µM)
In short: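 Beta-lactamase reporter assay run in quantitative high-throughput format on an NF-kB-responsive ME-180 line, with 5 hr compound treatment and a FRET-based blue/green fluorescence readout.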

[11] = qHTS assay to identify small molecule agonists of the NFkB signaling pathway - cell viability counter screen (AID 1159515; calls by dose curve; also: series mostly up to about 61 µM; nearly all actives have a fitted effect of over 55% in size)
In short: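 ME-180 NFkB-bla cells, 2,000/well; overnight attach; compound 5 hr, 37 C/5% CO2; LiveBLAzer substrate 1.5 hr RT; then CellTiter-Glo in same wells, 30 min RT, luminescence read.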

[12] = qHTS assay to identify small molecule agonists of the endoplasmic reticulum stress response signaling pathway (AID 1159516; active = well fitted activation curve with a large enough effect in the signal ratio in the repeat runs, not every such curve was filed as active; the % refers to the signal ratio)
In short: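 HeLa ESRE-bla reporter line; cpd 5 h, 37 C/5% CO2; LiveBLAzer B/G FRET substrate 2 h RT; ex 405, em 460/530 nm.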

[13] = qHTS assay to identify small molecule agonists of the endoplasmic reticulum stress response signaling pathway - cell viability counter screen (AID 1159517; calls by dose curve; also: nearly all actives have a fitted effect of over 50% in size; also: potency is read from the fitted curve at half-maximal effect)
In short: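 After overnight attachment, ESRE-bla HeLa cells were treated with Tox21 library compounds for 5 hr. CellTiter-Glo luminescence, read 30 min post-addition at room temperature, reported viability.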

[14] = qHTS assay to identify small molecule antagonists of the retinoid-related orphan receptor gamma (ROR-gamma) signaling pathway - cell viability counter screen (AID 1159520); also: nearly all actives have a fitted effect of over 50% in size; also: potency is read from the fitted curve at half-maximal effect
In short: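 Cytotoxicity was read from cellular ATP (CellTiter-Glo luminescence) after 16 hr at 37 C with 1 uM doxycycline induction. The inducer was added 2 hr after compound transfer to Tet-on ROR gamma CHO cells.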

[15] = biological target: Nuclear receptor ROR-gamma (Homo sapiens) (UniProt P51449); assay: qHTS assay to identify small molecule antagonists of the retinoid-related orphan receptor gamma (ROR-gamma) signaling pathway (AID 1159521; also: nearly all actives have a fitted effect of over 50% in size; also: potency is read from the fitted curve at half-maximal effect)
In short: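 Screening format: cell-based luciferase reporter in CHO cells with doxycycline-inducible RORγ. Compound pre-exposure lasts 2 h, doxycycline is 1 uM final, induction runs 16 h at 37 C, and ONE-Glo luminescence is read.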

[16] = qHTS assay to identify small molecule agonists of the AP-1 signaling pathway - cell viability counter screen (AID 1159525; calls by dose curve; also: nearly all actives have a fitted effect of over 55% in size)
In short: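 Intracellular ATP by Cell Titer Glo luminescence (30 min, RT) in the same ME-180 AP-1-bla wells after the 5 h compound exposure at 37 °C. Normalised to tetra n-octyl ammonium bromide and DMSO controls.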

[17] = qHTS assay to identify small molecule agonists of the AP-1 signaling pathway (AID 1159526; calls by dose curve)
[18] = biological target: Peroxisome proliferator-activated receptor delta (Homo sapiens) (UniProt Q03181); assay: qHTS assay to identify small molecule agonists of the peroxisome proliferator-activated receptor delta (PPARd) signaling pathway (AID 743212; calls by dose curve)
Peroxisome proliferator-activated receptor delta (Homo sapiens), sequence (Q03181 whole entry, looked up): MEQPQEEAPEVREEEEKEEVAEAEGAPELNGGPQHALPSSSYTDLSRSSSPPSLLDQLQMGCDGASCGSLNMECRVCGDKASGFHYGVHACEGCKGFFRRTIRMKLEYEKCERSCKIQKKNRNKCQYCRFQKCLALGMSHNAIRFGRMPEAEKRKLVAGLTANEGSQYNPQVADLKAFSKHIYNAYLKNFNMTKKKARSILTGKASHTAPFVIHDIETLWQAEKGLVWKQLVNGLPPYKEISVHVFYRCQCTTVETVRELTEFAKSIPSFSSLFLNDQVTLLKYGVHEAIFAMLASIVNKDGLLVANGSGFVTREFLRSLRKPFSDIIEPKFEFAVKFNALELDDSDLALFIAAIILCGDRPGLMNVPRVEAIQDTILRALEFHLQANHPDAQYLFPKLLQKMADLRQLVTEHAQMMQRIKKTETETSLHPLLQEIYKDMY
In short: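 Steps: seed PPARd-bla HEK293H cells; incubate 5 h, 37 C, 5% CO2; add compounds in DMSO; incubate, 37 C; add LiveBLAzer B/G FRET substrate; hold 2 h at room temperature; measure fluorescence.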

[19] = qHTS assay to identify small molecule agonists of the farnesoid-X-receptor (FXR) signaling pathway - cell viability counter screen (AID 743218); also: nearly all actives have a fitted effect of over 45% in size; also: potency is read from the fitted curve at half-maximal effect
In short: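 Luminescence from CellTiter-Glo, read after 30 min at RT, reports viability of GeneBLAzer FXR-UAS-bla HEK 293T cells treated 16 h with compounds in the wells used for the beta-lactamase reporter.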

[20] = biological target: Peroxisome proliferator-activated receptor delta (Homo sapiens) (UniProt Q03181); assay: qHTS assay to identify small molecule antagonists of the peroxisome proliferator-activated receptor delta (PPARd) signaling pathway (AID 743215; active = well fitted inhibition curve with a large enough effect in the signal ratio in the repeat runs, not every such curve was filed as active; the % refers to the signal ratio;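 also: cells stimulated with agonist L165041 at 300 nM final during compound exposure; series mostly up to about 62 µM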)
In short: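 HEK293H GeneBLAzer PPARd UAS-bla reporter cells; cpd + L165041 300 nM final, 17 h 37 C; LiveBLAzer B/G FRET substrate 2 h RT; fluorescence intensity read-out. Antagonist mode.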

Measured: Potency

N#CCBr
not listed: [18] | [19] | [20]
inactive: all other assays above

CC(COc1ccc(Oc2ccccc2)cc1)Oc1ccccn1 (stereo unspecified)
not listed: [2] | [9] | [19] | [20]
inactive: all other assays above

O=CNC(N1CCN(C(NC=O)C(Cl)(Cl)Cl)CC1)C(Cl)(Cl)Cl (stereo unspecified)
not listed: [2] | [3] | [4] | [5] | [20]
inactive: all other assays above

COP(N)(=S)Oc1ccccc1C(=O)OC(C)C (stereo unspecified)
not listed: [3] | [4] | [7] | [19] | [20]
inactive: all other assays above

CC(C(=O)c1ccccc1)N(C)C (stereo unspecified)
not listed: [2] | [3] | [4] | [6] | [7] | [9] | [20]
inactive: all other assays above

CCS(=O)(=O)C(C)(C)S(=O)(=O)CC
not listed: [18] | [19] | [20]
inactive: all other assays above

O=P(O)(Oc1ccccc1)Oc1ccccc1
not listed: [2] | [6] | [18] | [20]
inactive: all other assays above

O=S(=O)(O)C(F)(F)C(F)(F)C(F)(F)C(F)(F)C(F)(F)C(F)(F)F
not listed: [7] | [8] | [18]
inactive: all other assays above

O=[N+]([O-])c1ccc(CBr)cc1
active: [13] 27.2 µM
not listed: [2] | [3] | [4] | [6] | [7] | [20]
inactive: all other assays above

ClC(Br)Br
not listed: [2] | [6] | [7]
inactive: all other assays above

CCCSP(=O)(OCC)Oc1ccc(Br)cc1Cl (stereo unspecified)
not listed: [1] | [2] | [3] | [8] | [19]
inactive: all other assays above

COC(=O)C1=CCCN(C)C1
not listed: [17]
inactive: all other assays above

CC(CC(C#N)(c1ccccc1)c1ccccc1)N(C)C (stereo unspecified)
not listed: [1] | [2] | [8] | [17] | [19] | [20]
inactive: all other assays above

BrCCCCCCBr
not listed: [3] | [4] | [7] | [8] | [17] | [20]
inactive: all other assays above

CCC(Cl)[N+](=O)[O-] (stereo unspecified)
not listed: [1]
inactive: all other assays above

CN(N=O)C(N)=O
not listed: [17] | [18] | [19] | [20]
inactive: all other assays above

CC(Oc1ccc(Oc2ncc(C(F)(F)F)cc2Cl)cc1)C(=O)O (stereo unspecified)
active: [19] 21.9 µM | [15] 27.3 µM
not listed: [1] | [2] | [3] | [4] | [5] | [18]
inactive: all other assays above

COc1cccc2c1cc([N+](=O)[O-])c1c(C(=O)O)cc3c(c12)OCO3
inactive: [1] | [10] | [11] | [12] | [13] | [16]
active: [8] 15.5 µM | [14] 43.3 µM | [15] 15.4 µM

[Cl][Sn]([Cl])([Cl])[Cl]
not listed: [1] | [3] | [4] | [7] | [20]
inactive: all other assays above

CC(C)CP(=S)(S)CC(C)C
inactive: [1] | [3] | [5] | [9] | [10] | [11] | [12] | [13] | [14] | [16]
active: [15] 24.3 µM

CN1C(=S)CN=C(c2ccccc2)c2cc(Cl)ccc21
not listed: [1] | [2]
inactive: all other assays above

c1cc[c]([Hg][c]2ccccc2)cc1
active: [8] 49 µM | [14] 27.3 µM | [15] 19.3 µM
not listed: [1] | [3] | [4] | [7] | [17] | [19] | [20]
inactive: all other assays above

CCOP(=S)(OCC)Oc1nc(Cl)n(C(C)C)n1
not listed: [2] | [3] | [4] | [9] | [18] | [19] | [20]
inactive: all other assays above

ClC(Cl)(Cl)C(Cl)(Cl)Cl
not listed: [1] | [2] | [3] | [4] | [18] | [20]
inactive: all other assays above

CC1(C)CON(Cc2ccccc2Cl)C1=O
not listed: [1] | [3] | [4] | [8] | [20]
inactive: all other assays above

N#Cc1ccncc1
not listed: [1] | [2] | [3] | [4] | [7] | [19]
inactive: all other assays above

CC1(C)COP(Oc2ccccc2)OC1
not listed: [1] | [20]
inactive: all other assays above

O=C(O)c1ccc2[nH]cc(CCCCN3CC=C(c4ccccc4)CC3)c2c1
not listed: [1] | [3] | [4] | [19]
inactive: all other assays above

CCC/C(=N\OCC)C1=C(O)CC(CC(C)SCC)CC1=O (stereo unspecified)
not listed: [1] | [3] | [4] | [7] | [8] | [20]
inactive: all other assays above

Nc1n[nH]c(N)n1
active: [15] 15.6 µM
not listed: [17] | [19]
inactive: all other assays above

COc1cc(C[C@@H](C)N)c(OC)cc1C
not listed: [1] | [8] | [20]
inactive: all other assays above

CNNC
not listed: [7] | [17] | [18] | [20]
inactive: all other assays above

COc1ccc2c(c1OC)CN1CCc3cc4c(cc3C1C2)OCO4 (stereo unspecified)
not listed: [1] | [3] | [4] | [8] | [9] | [18] | [20]
inactive: all other assays above

CC(C=O)Cc1ccc2c(c1)OCO2 (stereo unspecified)
not listed: [1] | [7] | [17] | [20]
inactive: all other assays above

O=C1CN2CCOC2(c2ccccc2Cl)c2cc(Cl)ccc2N1 (stereo unspecified)
not listed: [1] | [3] | [17]
inactive: all other assays above

Cc1coc2c1CCC(C)C2 (stereo unspecified)
not listed: [1] | [3] | [4] | [7]
inactive: all other assays above

CCS(=O)(=O)CCSP(=O)(OC)OC
not listed: [1] | [2] | [3] | [4] | [7]
inactive: all other assays above
